Giardia kill – Small Molecules that selectively kill Giardia lamblia: qHTS; Giardia lamblia trophozoite viability; activity change, % at 7.66 µM, hits read low; actives 0.15% (n = 340,000); AID 540267, 2011; in the data active = activity change below about -80%; inconclusive = between about -30% and that limit;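 note: parasites exposed to compound for two days anaerobically before the ATP read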
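Luminescence from cellular ATP indicates surviving trophozoites (100 cells/well) following 48 hrs anaerobic compound treatment at 37 deg C; signal develops 15-30 min at room temperature.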
A549 tox-1 – Nrf2 qHTS screen for inhibitors: counterscreen for cytotoxicity; actives 0.16% (n = 390,000); Potency, µM (doses to about 46 µM), most hits filed as inhibitors; A549 ARE-Fluc cells, CellTiter-Fluor viability, 18-24 h
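Cytotoxicity counterscreen: CellTiter-Fluor fluorescence was measured in A549 ARE_Fluc cells after 18-24 h of compound exposure in a concentration series. The subsequent BugLite luminescent read reports ARE-luciferase activity.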
Apoferritin bind – qHTS Assay for Identification of Novel General Anesthetics | Ferritin light chain (Equus caballus), P02791 | apoferritin/1-aminoanthracene competitive binding, fluorescence | actives 0.074% (n = 350,000) | Potency, µM (doses to about 77.5 µM), actives largely listed as inhibitors; note: nearly all actives have a fitted effect of over 20% in size
Target sequence (P02791 2-175 limits assumed): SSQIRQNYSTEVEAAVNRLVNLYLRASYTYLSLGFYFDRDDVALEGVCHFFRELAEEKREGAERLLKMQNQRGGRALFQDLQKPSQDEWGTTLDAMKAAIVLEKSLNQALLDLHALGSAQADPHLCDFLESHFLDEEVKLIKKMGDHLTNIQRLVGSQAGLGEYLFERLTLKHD
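Horse-spleen apoferritin (10 uM) in 50% saturated 1-aminoanthracene in PBS was incubated 10 min at room temperature with compound. Fluorescence (ex 380, em 535 nm) was normalized to free and bound 1-AMA, with concentration-response fitted by a four-parameter Hill equation.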
Nrf2 activator – qHTS of Nrf2 Activators | actives 0.31% (n = 410,000) | Potency, µM (titrated, usually from 46.1 µM), most hits filed as activators | AREc32 ARE-luciferase reporter (MCF7-derived line), luminescence, 24 h | AID 624171, 2012; note: nearly all actives have a fitted effect of over 65% in size
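AREc32 cells carrying an ARE-driven firefly luciferase, 1000 cells/well in OPTI-MEM with 5% FBS, dosed after overnight attachment and incubated 24 hr at 37 deg C. Steady-Glo luminescence read after 30 min at RT.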
Nrf2 inh – Nrf2 qHTS screen for inhibitors; A549 ARE-Fluc reporter, luciferase luminescence, 18-24 h; Potency, µM (series often up to 46 µM), usual class: inhibitors; actives 2.1% (n = 360,000); AID 504444, 2011; note: nearly all actives have a fitted effect of over 60% in size
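Quantitative HTS in A549 cells stably bearing an antioxidant response element-firefly luciferase construct. Inhibition of Nrf2-driven transcription was scored by luminescence after 18-24 h of compound exposure at 37 °C.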
IDH1 R132H inh – qHTS for Inhibitors of mutant isocitrate dehydrogenase 1 (IDH1): qHTS. Isocitrate dehydrogenase [NADP] cytoplasmic (Homo sapiens), O75874. AID 602179, 2012. actives 0.093% (n = 390,000). Potency, µM (top dose mostly 76.6 µM), actives largely listed as inhibitors. IDH1-R132H enzyme, NADPH consumption, diaphorase/resazurin fluorescence; note: nearly all actives have a fitted effect of over 65% in size
Target sequence (O75874 whole entry R132H, stated change not applied): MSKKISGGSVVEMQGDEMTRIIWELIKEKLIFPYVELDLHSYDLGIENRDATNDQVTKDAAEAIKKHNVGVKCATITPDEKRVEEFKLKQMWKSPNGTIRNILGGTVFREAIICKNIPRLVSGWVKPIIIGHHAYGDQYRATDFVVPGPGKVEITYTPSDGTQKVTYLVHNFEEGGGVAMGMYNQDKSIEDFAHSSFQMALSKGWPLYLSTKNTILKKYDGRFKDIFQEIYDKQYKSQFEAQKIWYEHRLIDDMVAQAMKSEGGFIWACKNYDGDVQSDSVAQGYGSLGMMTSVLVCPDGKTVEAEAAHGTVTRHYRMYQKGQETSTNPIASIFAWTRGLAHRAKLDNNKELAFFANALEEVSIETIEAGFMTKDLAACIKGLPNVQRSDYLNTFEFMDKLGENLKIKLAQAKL
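IDH1-R132H (0.5 ug/mL dispensed) in pH 7.5 Tris buffer was preincubated 30 min with compound, then given a substrate mix of 0.016 mM NADPH and 2 mM alpha-KG for 80 min at room temperature; remaining NADPH was read by diaphorase/resazurin fluorescence.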
FLuc counter 3 – Nrf2 qHTS screen for inhibitors: Purified Fluc Biochemical Counterscreen for Hit Validation; Potency, µM (titrated, usually from 57.5 µM), actives largely listed as inhibitors; purified firefly luciferase, luminescence inhibition; actives 4% (n = 1,400); shares compounds with Nrf2 inh; note: nearly all actives have a fitted effect of over 65% in size
A549 tox-2 – Nrf2 qHTS screen for inhibitors: A549 ARE-Fluc Cytotoxicity Counterscreen for Hit Validation | shares compounds with Nrf2 inh | A549 ARE-Fluc cells, cytotoxicity counterscreen | Potency, µM (highest dose often 46.1 µM), most hits filed as inhibitors | actives 2% (n = 1,400);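 note: cells exposed to compounds for 18 to 24 hours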
Nrf2 ARE inh – Nrf2 qHTS screen for inhibitors: Nrf2 A549 ARE-Fluc Confirmation Assay for Hit Validation. Potency, µM (doses to about 46.1 µM), usual class: inhibitors. AID 720524, 2013. A549 ARE-firefly luciferase reporter, luminescence. shares compounds with Nrf2 inh. actives 74% (n = 1,400); note: nearly all actives have a fitted effect of over 65% in size
Hits are given with their value; n = inactive; u = inconclusive; x = no result shown; [ ] = remark or other dose. In the library only some 2.3% were active in any assay of this set; here they are far more common. Unless noted, calls come from the whole dose curve; as a rule, active = well fitted curve in the direction sought with a large enough effect; inconclusive = small, poorly fitted or top-dose-only effect, or another doubt; inactive = no such curve, though single readings can be large; an effect the other way counts as inactive or inconclusive.

SMILES | Giardia kill | A549 tox-1 | Apoferritin bind | Nrf2 activator | Nrf2 inh | IDH1 R132H inh | FLuc counter 3 | A549 tox-2 | Nrf2 ARE inh
CCS(=O)(=O)N1CC(=O)N(c2ccc(Cl)cc2C)C(C)(C(=O)NC2CCCCC2)C1 (stereo unspecified) | x | n | n | n | n | n | x | x | x
Cc1cc(C(C)(C)C)cc(C)c1C[n+]1ccc2ccccc2c1 | n | n | u | n | 3.7µM | n | n | n | 2.3µM
CN(C)S(=O)(=O)c1ccc(Nc2nc(C3CC3)nc3c2nnn3Cc2ccccc2Cl)cc1 | n | n | n | n | 5.8µM | n | n | n | 4.1µM
O=C(Nc1ccc(S(=O)(=O)NC2=NCCCCC2)cc1)c1ccc(Cl)cc1Cl | n | n | x | n | 16µM | n | x | x | x
CCCN1CNc2c(c(=O)[nH]c(=S)n2CCc2ccc(C)cc2C)C1 | n | n | x | x | n | x | x | x | x
COc1cc2c(NC3CCN(C(C)C)CC3)nc(N3CCCN(C)CC3)nc2cc1OCCCN1CCCC1 | x | x | x | x | x | x | n | u | 1.5µM
COC(=O)c1ccccc1NC(=O)CSc1nc2ccccc2nc1Cc1ccccc1OC | x | n | n | n | x | n | x | x | x
NC(=Nc1nc(-c2ccccn2)cc2ccccc12)c1ccccn1 | n | n | x | n | 1.5µM | n | n | n | 1.6µM
Nc1nc(-c2nn(Cc3ccccc3F)c3ncccc23)ncc1C1CC1 | x | x | n | x | x | x | x | x | x
COc1ccc(OC)c(CCNC(=O)C(C)n2nc(C)c3c(C)n(-c4ccc(C)cc4)nc3c2=O)c1 (stereo unspecified) | n | u | u | n | 6.5µM | n | n | u | 3.7µM
O=S(=O)(NCCS(=O)(=O)N1CCN(c2cccc(Cl)c2)CC1)c1ccc(F)cc1 | x | n | n | n | x | n | x | x | x
CC(=O)c1cccc(NS(=O)(=O)c2ccc(NC(=O)N3CCCCC3)cc2)c1 | n | n | u | n | 8.2µM | n | n | n | 15µM
CC(=O)OCC(=O)C1(O)CCC2C3CCC4=CC(=O)CCC4(C)C3(F)C(O)CC21C (stereo unspecified) | n | n | x | n | 0.037µM | n | n | n | 0.021µM
COc1cc(C(=O)NCc2cccnc2)ccc1OCC(=O)Nc1cccc(C(F)(F)F)c1 | n | n | x | n | 6.5µM | n | n | n | 16µM
CC1CCN(c2c(NCc3ccc(C(=O)N4c5ccccc5CC4C)cc3)c(=O)c2=O)CC1 (stereo unspecified) | n | n | n | n | 9.2µM | n | n | n | 2.1µM
O=C1Nc2ccc(S(=O)(=O)Nc3ccccc3O)c3cccc1c23 | x | n | u | n | n | n | x | x | x
COc1ccc(NS(=O)(=O)c2ccc3c(c2)CC(C)N3C(=O)C2CCC2)cc1OC (stereo unspecified) | x | u | u | n | x | n | x | x | x
CC(=O)c1ccc(S(=O)(=O)N2CCN(CCOc3ccc(Br)cc3)CC2)cc1 | n | u | x | n | 4.1µM | n | n | n | 5.8µM
Cc1c(C(=O)Nc2ccc3c(c2)OCCO3)sc2nc(-c3ccccc3)cn12 | n | u | n | n | 6.51µM | n | u | n | 20.6µM
COc1cccc(C2c3c(ncn(-c4ccc(C(C)(C)C)cc4)c3=N)Oc3ccc4ccccc4c32)c1 (stereo unspecified) | x | n | x | x | u | x | x | x | x
Cc1ccc2nc(N3CCN(c4ccccc4F)CC3)c3nnnn3c2c1 | x | n | n | n | n | n | x | x | x
COc1cc(C2CC(=O)c3c([nH]c(C(=O)OC4CCCC4)c3C)C2)cc(OC)c1OC (stereo unspecified) | x | u | n | n | 5.8µM | n | n | u | 12µM
CCc1noc(-c2ccc(N(C)Cc3ccc(OC)cc3)c([N+](=O)[O-])c2)n1 | x | n | n | n | n | n | x | x | x
Nc1nc2c(ncn2C2CC(O)C(CO)O2)c(=O)[nH]1 (stereo unspecified) | x | x | n | x | x | x | x | x | x
Cc1ccc(C(=O)n2nc(-c3cccnc3)nc2N)cc1 | n | n | n | n | 1.3µM | n | n | n | 4.6µM
SMILES | Giardia kill | A549 tox-1 | Apoferritin bind | Nrf2 activator | Nrf2 inh | IDH1 R132H inh | FLuc counter 3 | A549 tox-2 | Nrf2 ARE inh
Nc1c(S(=O)(=O)c2ccccc2)c2nc3ccccc3nc2n1/N=C/c1ccco1 | n | n | n | n | 5.8µM | n | u | n | 2.1µM
Cc1c(NC(=O)C(C)(C)Oc2ccc(Cl)cc2)cccc1-c1nc2ncccc2o1 | x | n | u | n | u | n | x | x | x
N#C/C(=N\Nc1cccc(C(F)(F)F)c1)C(=O)c1ccsc1 | n | n | n | n | u | n | 21µM | u | x
O=C1CCCC2=C1C1(CCOCC1)N=C(Nc1nc3ccccc3o1)N2 | x | n | x | x | u | x | x | x | x
O=[N+]([O-])c1cccc2nc3ccccc3c(NCCCn3ccnc3[N+](=O)[O-])c12 | -95 | u | x | n | 0.15µM | n | u | u | x
Cc1ccc(S(=O)(=O)NN=Cc2ccco2)cc1 | x | x | x | n | x | n | x | x | x
O=C(NC(=S)NCc1ccccc1)c1ccccc1F | n | n | u | n | n | n | x | x | x
CC(C)c1c(C(=O)N/N=C/c2cccc(OCc3ccc(F)cc3)c2)nnn1-c1nonc1N | n | n | n | n | u | n | x | x | x
Cc1cccc(N=Nc2ccc(O)c3ncccc23)c1 | n | n | n | u | u | n | x | x | x
CCC(C)(C)c1ccc(OCCCC[n+]2cccc(C)c2)c(C(C)(C)CC)c1 | n | u | u | n | 8.2µM | n | n | u | 6.5µM
Nc1cc(S(=O)(=O)Nc2ccccc2Cl)ccc1N1CCOCC1 | n | n | n | n | u | n | x | x | x
CC(C)c1ccc(NC(=O)C2CCN(S(=O)(=O)c3ccc(Br)s3)CC2)cc1 | x | n | n | n | n | n | x | x | x
CCOc1ccccc1NC(=O)c1nn(C)c2c1CSc1ccccc1-2 | x | n | n | n | 18µM | n | x | x | x
